High-throughput results as filed in PubChem.
In the library only some 3.2% were active in any assay of this set; here they are far more common.
aDG glyco up: activators of alpha-DG glycosylation, primary screen, uHTS, Pro5-aDG cells, AlphaScreen; alpha-DG glycosylation AlphaScreen (IIH6); 0% Pro5, 100% B10-LARGE cell signal; activation, % at 10 µM; actives 0.22% (n = 360,000); AID 624168, 2012;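 active = activation of at least 8% versus controls, or a plate z-score of at least 8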;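 also: Pro5 are CHO cells carrying HIG-tagged alpha-DG that lacks glycosylation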
H9c2 protect: cardioprotection against H2O2-induced cell death, primary screen, uHTS, H9c2 cells, ATPLite luminescence; H9c2 cardiomyocytes, H2O2 injury protection, 2 h; protection from H2O2 cell death, % at 20 µM; actives 0.63% (n = 360,000); AID 588492, 2011;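 active = compounds giving at least 50% protection of heart cells from peroxide-induced death in the single-dose screen, raw or plate-pattern-corrected value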
PfG6PD inh: PfG6PD enzyme inhibitors, primary screen, biochemical, fluorescence intensity, uHTS. inhibition, % at 20 µM. PfGluPho enzyme, NADPH resazurin-diaphorase fluorescence. actives 0.78% (n = 350,000). glucose-6-phosphate dehydrogenase-6-phosphogluconolactonase (Plasmodium falciparum 3D7);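 active = inhibition reaching at least a set limit at 20 µM in the primary screen, cut at about 59% in these data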
CRFBP-R2 block: antagonists of CRF-BP/CRF-R2 complex, primary screen, cell-based, HEK293, calcium dye fluorescence, uHTS; CRF-induced calcium fluorescence; inhibition, % at 11.8 µM; actives 0.59% (n = 350,000);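 active = inhibition of the ligand-induced calcium signal above about 50% at the single tested concentration, limit read from the data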
FAS-TE inh: FAS thioesterase domain inhibitors, primary screen, biochemical, fluorescence intensity, uHTS. AID 602261, 2012. inhibition, % at 15 µM. Fatty acid synthase (Homo sapiens), P49327. actives 0.67% (n = 360,000). recombinant FAS-TE, OMFH fluorogenic substrate, fluorescence endpoint;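 active = compounds whose normalised, plate-corrected inhibition of enzyme fluorescence in the single-dose primary screen is 50% or more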
CRFBP-R2 agonist: agonists of CRF-BP/CRF-R2 complex, primary screen, cell-based, HEK293, calcium dye fluorescence, uHTS | CRF-binding protein / CRF receptor 2 complex (human) | calcium dye fluorescence (FLIPR); percent of saturating CRF peptide response | activation, % at 13.2 µM | actives 0.46% (n = 350,000) | AID 588473, 2011;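 active = activation of at least 50%, plus an integration ratio under a set limit after plate pattern correction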
FAS-TE conf: FAS thioesterase domain inhibitors, confirmation, biochemical, fluorescence intensity, single concentration | shares compounds with FAS-TE inh | actives 45% (n = 2,300) | inhibition, % at 15 µM | recombinant FAS-TE, OMFH fluorogenic substrate;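 active = compounds inhibiting the enzyme by at least 50% at 15 µM in any one of the replicates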
Of the large screens only hits and unclear results are named; the others gave an inactive call (follow-up assays come after a bar, where shown).

COc1ccc(S(=O)(=O)N2CCCCC2)cc1NC(=O)[C@@H]1CCCN1C(=O)c1cccs1	none
Nc1cc(S(=O)(=O)Nc2ccccc2Cl)ccc1N1CCCC1	none
CC1CCCN(C(=O)COC(=O)c2cc([N+](=O)[O-])ccc2N2CCOCC2)C1 (stereo unspecified)	FAS-TE inh 81.3 | FAS-TE conf 83.6
NC(=O)c1ccc(SCC(=O)NC2CCCCC2)c([N+](=O)[O-])c1	none
CCS(=O)(=O)c1ccc2oc(Nc3ccc(C(C)(C)C)cc3)nc2c1	FAS-TE inh 76 | FAS-TE conf 52
CC(C)(C)OC(=O)N1CCC(c2cc(=O)n3[nH]cc(C(=O)Nc4ccc(F)c(Cl)c4)c3n2)CC1	FAS-TE inh 77 | FAS-TE conf 64
Cc1c(C(=O)N(CCO)Cc2ccccc2)oc2c(F)cccc12	none
CC(=O)Nc1cccc(-c2ccnc3c2CC(C)(C(=O)Nc2cccc(OC(F)(F)F)c2)O3)c1 (stereo unspecified)	none (no result: PfG6PD inh, CRFBP-R2 block, CRFBP-R2 agonist)
O=C(/C=C/c1cccc([N+](=O)[O-])c1)N1CCN(c2ccc(F)cc2)CC1	FAS-TE inh 79.7 | FAS-TE conf 80.5
CC(=O)[C@@H]1[C@@H]2C(=O)N(c3ccccc3F)C(=O)[C@@H]2[C@H]2c3ccccc3C=NN12	none
O=C(CC1C[C@H](C(=O)N2CCOCC2)[C@@]2(CCC3CCCC3)c3[nH]c4ccccc4c3CCN2C1=O)NCc1cccc(C(F)(F)F)c1 (stereo partly specified)	FAS-TE inh 60.9 | FAS-TE conf 33.6
CCC(C)c1ccc(NC(=O)c2c([N+](=O)[O-])cnn2CC)cc1 (stereo unspecified)	none
C[C@@H]1CN([C@@H](C)CO)S(=O)(=O)c2ccc(Br)cc2O[C@H]1CN(C)C(=O)Nc1ccc2c(c1)OCO2	none
N#C/C(=N\Nc1ccc(S(=O)(=O)N2CCOCC2)cc1)C(N)=S	none
CC12CCCC[C@@H]1CCC1C2CCC2(C)C1CC[C@@]2(O)CNCCO (stereo partly specified)	none
Cc1ccc(CN2CC(C(=O)N3CCN(S(=O)(=O)c4cccc(F)c4)CC3)CC2=O)cc1 (stereo unspecified)	none
COc1ccc(S(=O)(=O)N2CCN(C(=O)N3CCOCC3)C2C)cc1 (stereo unspecified)	none
CCOC(=O)C1CCN(C(=O)COC(=O)c2cc([N+](=O)[O-])ccc2N2CCOCC2)CC1	FAS-TE inh 69.6 | FAS-TE conf 71.3
O=C(COC(=O)c1cc([N+](=O)[O-])ccc1N1CCOCC1)Nc1cccc(F)c1	FAS-TE inh 90 | FAS-TE conf 93
COc1ccc(CNC(=O)C[C@H]2C[C@H](C(=O)N3CCCCC3)[C@@]3(CCc4ccccc4)c4[nH]c5ccc(Cl)cc5c4CCN3C2=O)cc1OC	FAS-TE inh 69.4 | FAS-TE conf inactive
Cc1cc(/C=C(\C#N)C(=O)Nc2ccccc2)c(C)n1-c1ccc(C(=O)O)cc1	none
COC(=O)[C@@]12CCCCN1[C@H](c1ccc(-c3ccc4c(c3)OCO4)cc1)[C@H]1C(=O)N(C)C(=O)[C@H]12	FAS-TE inh 79.2 | FAS-TE conf inactive
COc1ccc(/C=C(/NC(=O)c2ccc([N+](=O)[O-])cc2)C(=O)NCCCN(C)C)cc1	FAS-TE inh 71 | FAS-TE conf 77
CCn1c(SCC(=O)Nc2oc(-c3ccccc3)c(-c3ccccc3)c2C#N)nnc1-c1cc(OC)cc(OC)c1	FAS-TE inh 54 | FAS-TE conf inactive
O=C(CSCC(=O)NN=Cc1ccccc1O)NN=Cc1ccccc1O	none
O=C(CN1C(=O)c2cccnc2Oc2ccc(Cl)cc21)NCCCc1ccccc1	FAS-TE inh 55 | FAS-TE conf inactive
COc1ccccc1Nc1nc(C)cc(C)c1C(N)=O	none
C/C(=N\Nc1ccccn1)c1ccc(S(=O)(=O)NCc2ccco2)cc1	FAS-TE inh 54 | FAS-TE conf 40
NS(=O)(=O)c1cccc(NC(=O)CCSc2ccccc2Cl)c1	none
Cc1[nH]c2ccccc2c1-c1csc(N)n1	none
CCOC(=O)c1sc(NNC(=O)c2ccc(C)cc2)nc1C	none
COc1cccc(-c2cc3nc4c(c(N5CCC6(CC5)OCCO6)n3n2)CCC4)c1	FAS-TE inh 54.6 | FAS-TE conf inactive
CCN1C(=O)[C@@H]2[C@@H](c3ccc(-c4ccc5c(c4)OCO5)c(OC)c3)N3CCCC[C@@]3(C(=O)OC)[C@@H]2C1=O	FAS-TE inh 53.3 | FAS-TE conf inactive
Cc1ccc(N2C(=O)C3CCCN3C2=S)c(C)c1 (stereo unspecified)	none
Cc1ccc(COC(=O)c2cc([N+](=O)[O-])ccc2N2CCOCC2)cc1	FAS-TE inh 54 (no result: PfG6PD inh, CRFBP-R2 block, CRFBP-R2 agonist) | FAS-TE conf 52
Cc1ccc(NC(=O)/C(C#N)=C/c2cc(C)n(-c3ccc(N4CCOCC4)c([N+](=O)[O-])c3)c2C)c(C)c1	none
COC(=O)c1cc(OC)nc2ccc(Br)cc12	none
CCCC(=O)OCCNc1cc(Sc2nccn2C)c2nonc2c1[N+](=O)[O-]	CRFBP-R2 block 52, FAS-TE inh 62 | FAS-TE conf 62
O=C(COC(=O)CC1CC2CCC1C2)Nc1cc([N+](=O)[O-])ccc1F (stereo unspecified)	FAS-TE inh 80 | FAS-TE conf 87
O=C1C=C(c2cnc3ccccc3c2)C[C@@H](c2ccc3c(c2)OCO3)C1	none
COC(=O)[C@]1(Cc2ccccc2)N[C@H](CN(C)S(=O)(=O)c2ccc(C(C)(C)C)cc2)[C@@H]2C(=O)N(Cc3ccccc3)C(=O)[C@@H]21	FAS-TE inh 55 | FAS-TE conf inactive
COc1ccc(-c2cc(C(=O)Nc3cc(S(=O)(=O)N4CCOCC4)ccc3N3CCOCC3)c3ccccc3n2)cc1	FAS-TE inh 82 | FAS-TE conf inactive
Cc1ccc(OCC(O)Cn2c(NCCc3ccccc3)nc3c2c(=O)[nH]c(=O)n3C)cc1 (stereo unspecified)	none
CCOC(=O)c1c(C2CC2)csc1NC(=O)COC(=O)CCS(=O)(=O)c1ccc(C)cc1	none
CCC(C)(C)C1CCc2[nH]nc(C(=O)NCCCNC(=O)OC(C)(C)C)c2C1 (stereo unspecified)	FAS-TE inh 69 | FAS-TE conf 50
C=CCOC(=O)/C=C/C(=O)NC(N)=O	none
Clc1ccccc1Cc1noc(CN2CCCCC2CCc2ccccn2)n1 (stereo unspecified)	none
